Measurements published in PubChem BioAssay (Tox21).
Results filed as inconclusive are left out. Where a call stands in place of a potency, no number is given. A number with no mark means an inactive call. Activity calls are given as the source filed them. Unless noted, calls follow the shape of the dose curve; as a rule, active = well fitted curve in the direction sought with a large enough effect in the repeat runs; inconclusive = weak or mixed curves; inactive = no such curve, though single readings can be large; an effect the other way counts as inactive or inconclusive.

How the values were obtained:
[1] = qHTS assay to identify small molecule agonists of the RXR signaling pathway - cell viability counter screen (AID 1159529); also: nearly all actives have a fitted effect of over 50% in size; also: potency is read from the fitted curve at half-maximal effect
How it was run: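 Luminescence from CellTiter-Glo (30 min, RT) measured viability in the same wells as the beta-lactamase reporter readout. Cells: GeneBLAzer RXR-alpha HEK 293T, 2% charcoal-stripped FBS. Compound exposure 16 hr, 37 C.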

[2] = qHTS assay to identify small molecule antagonists of the retinoid acid receptor (RAR) signaling pathway - cell viability counter screen (AID 1159551); also: nearly all actives have a fitted effect of over 35% in size
How it was run: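 Cells (C3RL4) are plated, incubated overnight, dosed with compound in DMSO, then given retinol at 1 uM final. After 6 h at 37 C, CellTiter-Glo is added and luminescence read following 30 min at room temperature.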

[3] = qHTS assay to identify small molecule antagonists of the retinoic acid receptor (RAR) signaling pathway (AID 1159552; also: nearly all actives have a fitted effect of over 50% in size)
How it was run: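 Luminescence from a RARE luciferase reporter in C3RL4 cells served as read-out. Cells received compounds together with 1 uM final retinol and incubated 6 hr at 37 C before detection reagent was added for 30 min at room temperature.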

[4] = qHTS assay to identify small molecule agonists of the retinoic acid receptor (RAR) signaling pathway (AID 1159553); also: potency is read from the fitted curve at half-maximal effect
How it was run: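 Seed C3RL4 reporter cells at 1,000 per well and incubate overnight at 37 C. Add compounds in DMSO, incubate 6 hr. Add luciferase reagent, wait 30 min at room temperature, read luminescence.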

[5] = qHTS assay to identify small molecule antagonists of the estrogen related receptor (ERR) signaling pathway from Tox21 library - cell viability counter screen (AID 1224834); also: nearly all actives have a fitted effect of over 30% in size; also: potency is read from the fitted curve at half-maximal effect
How it was run: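 ERR cells, 2,000/well; 6 h settle at 37 C/5% CO2; pin-tool compound transfer in DMSO; 17.5 h at 37 C; CellTiter-Fluor, 30 min; fluorescence intensity.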

[6] = biological target: Luciferin 4-monooxygenase (Photinus pyralis) (UniProt P08659); experiment: qHTS assay to identify small molecule inhibitors of firefly luciferase (AID 1224835); also: series mostly up to about 120 µM; nearly all actives have a fitted effect of over 25% in size
Luciferin 4-monooxygenase (Photinus pyralis), sequence (P08659 whole entry, looked up): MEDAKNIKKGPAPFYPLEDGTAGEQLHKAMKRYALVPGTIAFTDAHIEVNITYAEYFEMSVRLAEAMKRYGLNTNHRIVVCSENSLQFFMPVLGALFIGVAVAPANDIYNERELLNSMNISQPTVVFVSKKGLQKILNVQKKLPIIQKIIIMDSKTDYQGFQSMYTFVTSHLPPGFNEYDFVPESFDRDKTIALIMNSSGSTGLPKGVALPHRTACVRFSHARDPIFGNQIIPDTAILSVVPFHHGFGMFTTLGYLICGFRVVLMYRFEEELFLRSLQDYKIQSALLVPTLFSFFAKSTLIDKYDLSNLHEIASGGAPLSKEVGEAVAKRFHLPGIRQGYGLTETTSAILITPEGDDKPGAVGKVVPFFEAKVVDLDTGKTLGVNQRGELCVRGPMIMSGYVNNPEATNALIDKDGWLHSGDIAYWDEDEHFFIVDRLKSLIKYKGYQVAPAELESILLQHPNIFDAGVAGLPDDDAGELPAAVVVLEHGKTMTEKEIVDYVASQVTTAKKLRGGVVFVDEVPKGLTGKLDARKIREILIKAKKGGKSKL
How it was run: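 Inhibition of purified Photinus luciferase is measured by luminescence. Substrate levels (D-luciferin, ATP) sit at their KM values. Each compound is tested in a concentration series.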

[7] = qHTS assay to identify small molecule agonists of the constitutive androstane receptor (CAR) signaling pathway - cell viability counter screen (AID 1224836); also: nearly all actives have a fitted effect of over 45% in size; also: potency is read from the fitted curve at half-maximal effect
How it was run: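 Viability read-out: CellTiter-Fluor fluorescence after 23 h compound exposure at 37 C/5% CO2 in double-stable HepG2-CYP2B6-hCAR cells, with PK11195 present at 0.75 uM final; compounds tested in 15-point titration.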

[8] = qHTS assay to identify small molecule antagonists of the constitutive androstane receptor (CAR) signaling pathway - cell viability counter screen (AID 1224837); also: nearly all actives have a fitted effect of over 45% in size; also: potency is read from the fitted curve at half-maximal effect
How it was run: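 Viability was measured with CellTiter-Fluor in a HepG2 line carrying stably transfected hCAR and a CYP2B6-2.2kb construct. Cells were exposed for 23 hr at 37 C to 15 compound concentrations with 50 nM CITCO as agonist.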

[9] = biological target: Nuclear receptor subfamily 1 group I member 3 (Homo sapiens) (UniProt Q14994); experiment: qHTS assay to identify small molecule antagonists of the constitutive androstane receptor (CAR) signaling pathway (AID 1224838);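 also: HepG2 cells stably expressing hCAR with CYP2B6 luciferase reporter stimulated by CITCO; nearly all actives have a fitted effect of over 40% in size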
Nuclear receptor subfamily 1 group I member 3 (Homo sapiens), sequence (Q14994 whole entry, looked up): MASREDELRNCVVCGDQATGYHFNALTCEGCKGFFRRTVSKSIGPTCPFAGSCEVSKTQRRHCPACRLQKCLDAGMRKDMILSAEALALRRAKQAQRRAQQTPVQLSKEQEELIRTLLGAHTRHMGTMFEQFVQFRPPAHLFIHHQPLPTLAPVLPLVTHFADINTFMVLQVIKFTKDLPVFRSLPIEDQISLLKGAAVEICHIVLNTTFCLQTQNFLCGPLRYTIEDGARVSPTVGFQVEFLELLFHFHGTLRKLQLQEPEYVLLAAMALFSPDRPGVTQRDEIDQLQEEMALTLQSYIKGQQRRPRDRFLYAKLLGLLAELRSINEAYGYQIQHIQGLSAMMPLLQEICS
How it was run: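 Antagonist mode used CITCO at a final 50 nM to activate CAR in human hepatoma HepG2 cells carrying stable hCAR and a 2.2 kb CYP2B6 promoter-luciferase construct. Compounds were tested at 15 concentrations over 24 h, with luminescence as the end point.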

[10] = biological target: Nuclear receptor subfamily 1 group I member 3 (Homo sapiens) (UniProt Q14994); experiment: qHTS assay to identify small molecule agonists of the constitutive androstane receptor (CAR) signaling pathway (AID 1224839); also: series mostly up to about 92 µM; nearly all actives have a fitted effect of over 15% in size
How it was run: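 Luminescence read-out (ONE-Glo, 30 min, room temperature) from double-stable HepG2-CYP2B6-hCAR cells exposed 24 h to 15-point compound series in presence of 0.75 uM PK11195 final.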

[11] = qHTS assay to identify small molecule antagonists of the estrogen related receptor signaling pathway with the pleiotropic PPARgamma coactivator (PGC) from Tox21 10K library - cell viability counter screen (AID 1224840; active = well fitted cell-killing curve with a large enough effect in the repeat runs, not every such curve was filed as active; also: nearly all actives have a fitted effect of over 40% in size)
How it was run: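 Multiplexed viability counter screen in the PGC/ERR cell line: cells treated with DMSO-dissolved compounds for 17.5 hours at 37 C, then viability measured as CellTiter-Fluor fluorescence.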

[12] = biological target: Thyrotropin receptor (Homo sapiens) (UniProt P16473); experiment: qHTS assay to identify small molecule agonists of the thyroid stimulating hormone receptor (TSHR) signaling pathway (AID 1224843; calls by dose curve; also: nearly all actives have a fitted effect of over 45% in size; also: potency is read from the fitted curve at half-maximal effect)
Thyrotropin receptor (Homo sapiens), sequence (P16473 whole entry, looked up): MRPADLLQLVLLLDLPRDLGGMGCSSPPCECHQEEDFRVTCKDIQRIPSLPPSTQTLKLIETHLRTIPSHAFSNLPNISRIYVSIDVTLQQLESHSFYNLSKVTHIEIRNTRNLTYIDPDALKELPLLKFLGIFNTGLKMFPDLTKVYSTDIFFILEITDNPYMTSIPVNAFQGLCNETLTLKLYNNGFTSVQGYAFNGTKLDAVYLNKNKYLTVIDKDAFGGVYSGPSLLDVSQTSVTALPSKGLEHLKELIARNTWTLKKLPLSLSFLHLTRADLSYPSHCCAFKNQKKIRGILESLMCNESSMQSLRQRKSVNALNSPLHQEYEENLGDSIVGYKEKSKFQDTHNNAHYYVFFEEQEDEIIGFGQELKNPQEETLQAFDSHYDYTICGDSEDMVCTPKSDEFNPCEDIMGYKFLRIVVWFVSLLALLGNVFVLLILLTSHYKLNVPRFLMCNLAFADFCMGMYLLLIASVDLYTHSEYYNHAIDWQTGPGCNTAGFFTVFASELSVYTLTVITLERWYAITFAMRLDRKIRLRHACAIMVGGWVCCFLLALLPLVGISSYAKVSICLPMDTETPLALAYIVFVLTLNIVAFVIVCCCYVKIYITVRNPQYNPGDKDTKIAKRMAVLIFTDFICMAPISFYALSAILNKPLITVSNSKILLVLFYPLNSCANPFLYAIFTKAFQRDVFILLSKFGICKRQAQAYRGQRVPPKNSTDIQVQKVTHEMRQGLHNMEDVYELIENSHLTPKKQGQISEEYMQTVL
How it was run: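 A cell-based cAMP HTRF format was run in TSHR-transfected HEK293 cells, 800 per well. Treatment: 30 min, room temperature. Detection: 1 h with labelled cAMP and anti-cAMP cryptate. Concentration-response over 15 points, three replicates.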

[13] = qHTS assay to identify small molecule antagonists of the estrogen related receptor signaling pathway with the pleiotropic PPARgamma coactivator (PGC) from Tox21 10K library (AID 1224841; call rule not given here; also: series mostly up to about 92 µM; actives are mostly falling curves and most rising ones were filed inactive; nearly all actives have a fitted effect of over 50% in size)
How it was run: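 Steps: plate 2,000 PGC/ERR cells per well; incubate 6 h at 37 C with 5% CO2; transfer compounds from DMSO stocks by pin tool; incubate 18 h at 37 C; add One-Glo; measure luminescence 30 min later.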

[14] = qHTS assay to identify small molecule agonists of the estrogen related receptor signaling pathway with the pleiotropic PPARgamma coactivator (PGC) from Tox21 10K library (AID 1224842); also: nearly all actives have a fitted effect of over 15% in size
How it was run: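 Luminescence from One-Glo (30 min, room temperature) measured after PGC/ERR cells had 18 h at 37 C with pinned compound (23 nL in DMSO). Cells had been seeded at 2,000 per well and pre-incubated 6 h.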

[15] = qHTS assay to identify small molecule antagonists of the estrogen related receptor (ERR) signaling pathway - cell viability counter screen (AID 1224818); also: series mostly up to about 46 µM
How it was run: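 ERR cells, 2,000/well; 6 h settle at 37 C/5% CO2; compound pin transfer (DMSO); 17.5 h at 37 C; CellTiter-Fluor, 30 min, fluorescence read.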

[16] = qHTS assay to identify small molecule antagonists of the estrogen related receptor signaling pathway with the pleiotropic PPARgamma coactivator (PGC) cell viability counter screen (AID 1224822;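 also: series mostly up to about 46 µM; viability read after 17.5 h compound exposure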)
How it was run: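 Multiplexed viability counter screen run in PGC/ERR cells treated with compounds for 17.5 h at 37 C; live-cell protease signal measured by CellTiter-Fluor fluorescence.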

[17] = qHTS assay to identify small molecule agonists of the estrogen related receptor (ERR) signaling pathway (AID 1224820)
How it was run: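 Luminescence readout (One-Glo, 30 min RT) from NTP-supplied ERR cell line exposed to compounds for 18 h at 37 C. Cells seeded 2,000 per well and pre-incubated 6 h before pin-tool compound transfer.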

[18] = qHTS assay to identify small molecule agonists of the estrogen related receptor signaling pathway with the pleiotropic PPARgamma coactivator (PGC) (AID 1224823)
How it was run: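 Luminescence readout (One-Glo, 30 min RT) from PGC/ERR cell line treated 18 h at 37 C with pin-tool-delivered DMSO compound solutions; cells plated 6 h before dosing. Quantitative HTS format.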

[19] = qHTS assay to identify small molecule antagonists of the estrogen related receptor (ERR) signaling pathway (AID 1224819;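 also: luminescence from an ERR-driven luciferase reporter measured with One-Glo reagent; series mostly up to about 46 µM; nearly all actives have a fitted effect of over 50% in size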)
How it was run: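 qHTS in ERR cells, 2,000/well, 1536 format. Cpd (DMSO) added after 6 h settle, 18 h 37 C. One-Glo luminescence, 30 min RT.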

[20] = tested on: estrogen-related receptor alpha (ERRalpha) with PGC-1alpha coactivator, human; experiment: qHTS assay to identify small molecule antagonists of the estrogen related receptor signaling pathway with the pleiotropic PPARgamma coactivator (PGC) (AID 1224821; calls by dose curve)
How it was run: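 PGC/ERR reporter cells; 6 h pre-incubation 37 C/5% CO2; pin-tool compound in DMSO, 18 h 37 C; One-Glo added, 30 min RT; luminescence read. qHTS antagonist mode.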

Row | Structure (SMILES) | Potency [1] | Potency [2] | Potency [3] | Potency [4] | Potency [5] | Potency [6] | Potency [7] | Potency [8] | Potency [9] | Potency [10] | Potency [11] | Potency [12] | Potency [13] | Potency [14] | outcome [15] | outcome [16] | outcome [17] | outcome [18] | outcome [19] | outcome [20]
1 | NCCCN(CCO)CCO | inactive | inactive | inactive | inactive | inactive | inactive | inactive | inactive | inactive | inactive | inactive | inactive |  |  |  |  |  |  |  | 
2 | C=C(C)C(=O)OCCN(C)C | inactive | inactive | inactive | inactive | inactive | inactive | inactive | inactive | inactive |  | inactive |  |  |  |  |  |  |  |  | 
3 | CCOc1cc(OCC)c(C(=O)CCC(=O)O)cc1OCC | inactive | inactive | inactive | inactive | inactive | inactive | inactive | inactive | inactive | inactive | inactive |  |  |  |  |  |  |  |  | 
4 | O=[N+]([O-])c1cc[n+]([O-])cc1 | inactive | inactive | inactive | inactive | inactive | inactive | 30.6 µM (active) | 30.6 µM (active) |  |  |  |  |  |  |  |  |  |  |  | 
5 | N[C@H]1C(O)O[C@H](CO)[C@H](O)[C@@H]1O (stereo not given in full) | inactive | inactive | inactive | inactive | inactive | inactive | inactive | inactive | inactive | inactive | inactive | inactive | inactive | inactive |  |  |  |  |  | 
6 | O=C(c1ccccc1)c1ccc2n1CCC2C(=O)O (stereo not given) | inactive | inactive | inactive | 13.3 µM (active) | inactive |  | inactive | inactive | inactive |  | inactive |  |  |  | inactive | inactive |  |  |  | 
7 | CC(C)CCCCCCOC(=O)c1ccc(C(=O)OCCCCCCC(C)C)c(C(=O)OCCCCCCC(C)C)c1 | inactive | inactive | inactive | inactive | inactive | inactive | inactive | inactive | inactive | inactive | inactive | inactive |  |  |  |  |  |  |  | 
8 | COc1ccc(C(C)=O)cc1 | inactive | inactive | inactive | inactive | inactive | inactive | inactive | inactive | inactive | inactive | inactive |  |  |  |  |  |  |  |  | 
9 | CCCCCCCCCO | inactive | inactive | inactive | inactive | inactive | inactive | inactive | inactive | inactive | inactive | inactive | inactive | inactive | inactive |  |  |  |  |  | 
10 | O=C(NS(=O)(=O)/C=C/c1cccs1)c1ccc(F)cc1Br | inactive | inactive | inactive | inactive | inactive | inactive | inactive | inactive | inactive | inactive |  |  |  |  |  |  |  |  |  | 
11 | CN1CCN(C2=Nc3cc(Cl)ccc3Nc3ccccc32)CC1 | inactive | inactive | inactive | inactive | 26.6 µM (active) | inactive |  |  | inactive |  |  | inactive |  |  | inactive |  |  |  |  | 
12 | CCCCCCCCCCCCCCCC(=O)OC/C=C(C)/C=C/C=C(C)/C=C/C1=C(C)CCCC1(C)C | inactive | inactive | inactive | inactive | inactive | inactive | inactive | inactive | inactive | inactive |  | inactive |  |  |  |  |  |  |  | 
13 | CCCCCCOC(=O)CCC | inactive | inactive | inactive | inactive | inactive | inactive | inactive | inactive | inactive | inactive | inactive | inactive |  |  |  |  |  |  |  | 
14 | CCOc1ccc(NC(=O)CC(C)=O)cc1 | inactive | inactive | inactive | inactive | inactive | inactive | inactive | inactive | inactive | inactive |  |  | inactive | inactive |  |  |  |  |  | 
15 | C=Cc1c(C)c2cc3[nH]c(cc4nc(cc5nc(cc1[nH]2)C(C)=C5CCC(=O)O)C(CCC(=O)O)=C4C)c(C)c3C=C | inactive | inactive | inactive | inactive | 23.7 µM (active) | inactive |  |  | inactive | inactive | inactive |  | inactive | inactive |  |  | inactive | inactive |  | 
16 | CN(C)CCCNCCCN | 48.8 µM (active) | inactive | inactive | inactive | inactive | inactive | inactive | inactive | inactive | inactive | inactive | inactive |  |  |  |  |  |  |  | 
17 | CC(C)NCC(O)c1cc(O)cc(O)c1 (stereo not given) | inactive | inactive | inactive | inactive | inactive | inactive | inactive | inactive | inactive |  | inactive | 10.6 µM (active) |  | inactive | inactive | inactive | inactive | inactive | inactive | inactive
18 | OCC1CC2CC1C1CCC(CO)C21 (stereo not given) | inactive | inactive | inactive | inactive | inactive | inactive | inactive | inactive | inactive | inactive | inactive | inactive | inactive | inactive |  |  |  |  |  | 
19 | ClC(Cl)(Cl)c1ccc(C(Cl)(Cl)Cl)cc1 | inactive | inactive | inactive | inactive | inactive | inactive | inactive | inactive | inactive | inactive | inactive | inactive |  |  |  |  |  |  |  | 
20 | CCCCOc1cc(C(=O)OCCN(CC)CC)ccc1N | inactive | inactive | inactive | inactive | inactive | inactive | inactive | inactive | inactive |  |  |  |  |  |  |  |  |  |  | 
